Laboratory results: PubChem BioAssay AID1212 (NMMLSC, 2008)
Unmarked numbers belong to inactive results. Calls of active or inactive are those of the source.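 How the source made its calls: active means blocks over 60% of fluorescent estradiol binding at 10 µM; inactive means the rest.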

Biological target: G-protein coupled estrogen receptor 1 (Homo sapiens) (UniProt Q99527)
Experiment: displacement of E2-Alexa633 from GPER – cell-based, Cos7 GPR30-GFP, flow cytometry, 10 µM, primary screen (AID 1212)
Details: fluorescent estrogen competition, at 10 µM; hits give high values

Row | SMILES | inhibition | outcome
1 | COc1cc([N+](=O)[O-])cc2c1NC(c1ccc(Cl)cc1)C1CC=CC21 (configuration not stated) | 9% | –
2 | CCC(Oc1ccc2c3c(c(=O)oc2c1C)CCC3)C(=O)OC (configuration not stated) | – | inactive
3 | CC(=O)c1ccc(N2Cc3ccccc3C2)cc1 | – | inactive
4 | Cc1nc2ccccc2n1-c1cc(C(C)(C)C)c(O)c(C(C)(C)C)c1 | – | inactive
5 | COC(=O)c1ccc(OCc2c(C)noc2C)cc1 | 61% (active) | –
6 | O=C(O)COc1cc2oc(=O)c3c(c2cc1Cl)CCCC3 | – | inactive
7 | COc1ccc(C2(CNCC(N)=O)CCCC2)cc1OC | – | inactive
8 | COc1cc(C2C3C(C)N(C)C(=O)N(C)C3N(C)C(=O)N2C)ccc1O (configuration not stated) | – | inactive
9 | CCOC(=O)COc1cc2oc(=O)c3c(c2cc1CC)CCCC3 | – | inactive
10 | COc1cc2c(cc1OC)CC(C)(C)N(Cc1ccco1)C2 | 5% | –
11 | CCOc1cc2c(cc1OCC)C(C(CC)CC)NCC2 (configuration not stated) | – | inactive
12 | Cc1c(Cc2ccccc2)c(=O)n2c([nH]c3ccccc32)c1C#N | 8% | –
13 | CC(C)C1CC(CCNCc2ccc3c(c2)OCO3)(c2ccccc2)CCO1 (configuration not stated) | – | inactive
14 | COc1ccc(-n2cc3c(c(C#N)c2=N)CC(C)(C)CC3=O)cc1 | – | inactive
15 | CC1CCC2(C)c3[nH]c4ccccc4c3CCN2C1=O (configuration not stated) | 2% | –
16 | C=C1c2ccc(OC)cc2NC(=O)N1c1ccccc1 | – | inactive
17 | CSC(=O)CNC1(Cc2ccc(O)cc2)CCCCC1 | – | inactive
18 | O=c1oc2cc(O)c(Cl)cc2c2c1CCCC2 | – | inactive
19 | CCCCCCc1cc2c3c(c(=O)oc2cc1OCC(=O)O)CCCC3 | – | inactive
20 | Cc1oc2ccc(OCC#N)cc2c1C(=O)OC(C)C | – | inactive
21 | CC1(C)Cc2[nH]c3ccccc3c2C(C)(C)N1 | – | inactive
22 | COc1cc([C@@H]2Nc3ccc(S(=O)(=O)Nc4ccccc4F)cc3[C@@H]3C=CC[C@@H]32)cc(OC)c1OC | 17% | –
23 | N#Cc1c2c(c(=O)n3c1[nH]c1ccccc13)CCCC2 | 15% | –
24 | CCCc1c(C(=O)OCC)[nH]c2c1C(=O)CC(c1ccccc1)C2 (configuration not stated) | – | inactive
25 | O=C(O)c1ccc2c(c1)C1C=CCC1C(c1cccc([N+](=O)[O-])c1)N2 (configuration not stated) | 57% | –
26 | CCOc1ccc(NS(=O)(=O)c2ccc3c(c2)[C@H]2C=CC[C@H]2[C@@H](c2ccc([N+](=O)[O-])cc2)N3)cc1 | 55% | –
27 | Cc1cc(C(C)CO)cc(C(C)(C)C)c1O (configuration not stated) | – | inactive
